The values that follow come from PubChem BioAssay (NCI).

About 83,000 compounds went through this panel and 20% of them were active in at least one assay; those are over-represented in the sample as a whole.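 In brief: 96-well plates, 48 h treatment, single concentration, percent growth endpoint.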 A number with no mark means an inactive call. Activity calls are given as the source filed them. Rule for the calls: active = growth percent below 10; inactive = the rest.

Test systems include T-47D breast; SW-620 colon; MCF7 breast; HCT-116 colon; HCC-2998 colon; KM12 colon; MDA-MB-435 melanoma.
Holding throughout (assay): NCI-60 one-dose screen, 48 h (100 = growth as untreated, 0 = no growth, -100 = all killed)
What all share (conditions): 10 µM unless noted

`O=C1NC(=O)/C(=C\c2ccco2)S1`: the growth in the experiment with T-47D breast was 95.4%; with SW-620 colon, 100%; with MCF7 breast, 104%; in the experiment with HCT-116 colon, 108%; in the experiment on HCC-2998 colon, 116%; in the experiment on KM12 colon it was 103%.

For `CCOC(=O)N1CCC(N=C2CSc3nnc(-c4cc(C(F)(F)F)cc(C(F)(F)F)c4)n3N2)CC1`, the growth is 34% with T-47D breast; 24.9% in the experiment with MDA-MB-435 melanoma; 36.2% in the experiment with SW-620 colon; 13.6% in the experiment with MCF7 breast; -10.9% (active) in the experiment with HCT-116 colon; 34.5% in the experiment on KM12 colon.

On to `CC[C@@H](C)/C=C(C)/C=C/C(O)=C1\C(=O)N[C@@H](Cc2ccc(OC(=O)[C@@](OC)(c3ccccc3)C(F)(F)F)cc2)C1=O`, for which the growth was 113% in the experiment on T-47D breast; 101% in the experiment with MDA-MB-435 melanoma; 96.7% in the experiment with SW-620 colon; 99.8% in the experiment on MCF7 breast; 91% in the experiment with HCT-116 colon; 91.1% in the experiment with KM12 colon.

Turning to `COc1ccc(NC(=O)c2ccccc2-c2ccccc2)c(C(N)=O)c1`, the growth is 34% in the experiment with T-47D breast; -22.6% (active) with MDA-MB-435 melanoma; 24.7% in the experiment on SW-620 colon; 25.5% with MCF7 breast; 27% with HCT-116 colon; 76.7% in the experiment on HCC-2998 colon. Further, in the experiment with KM12 colon, the growth is 19.2%.

Take `C/C(=C\CCc1ccoc1)CC/C=C(\C)CCCNc1ccc(F)cc1`: the growth was 77.8% with T-47D breast; 99.2% in the experiment on MDA-MB-435 melanoma; 92.8% with MCF7 breast; 85.2% in the experiment on HCT-116 colon; 111% in the experiment on HCC-2998 colon; 96.3% in the experiment with KM12 colon.

Consider `O=C(O)CNC(=O)C1(N2C(=O)c3ccccc3C2=O)CCCC1`, for which the growth in the experiment on T-47D breast was 102%; with MDA-MB-435 melanoma, 96.3%; in the experiment on SW-620 colon, 110%; in the experiment with MCF7 breast, 92%; with HCT-116 colon, 103%; in the experiment on HCC-2998 colon, 104%. For the same compound, the growth in the experiment with KM12 colon is 118%.

In the case of `COc1cccc(/C=N\NC(=O)c2ccncc2)c1O`, the growth with T-47D breast is 28.2%; in the experiment with MDA-MB-435 melanoma it was 83%; in the experiment on SW-620 colon, 62.5%; in the experiment with MCF7 breast it was 26.5%; with HCT-116 colon it was 11.6%; in the experiment with HCC-2998 colon it was 57.2%. The growth with KM12 colon was 62.6%.

For `O=C(Nc1nn2c(-c3cc(C(F)(F)F)cc(C(F)(F)F)c3)nnc2s1)C1CCCC1`, the growth in the experiment with T-47D breast was 11.6%; in the experiment with MDA-MB-435 melanoma it was 12.5%; with SW-620 colon, 15.5%; with MCF7 breast, 6.67% (active); with HCT-116 colon it was -29.7% (active); in the experiment on KM12 colon it was 11.1%.

As for `C[C@@H]1C[C@@H]([C@@H](CC2CC(=O)NC(=O)C2)OC(=O)CC(=O)c2ccccc2)C(=O)[C@@H](C)C1`, the growth with T-47D breast was -2.63% (active); in the experiment on MDA-MB-435 melanoma, 11.6%; with SW-620 colon, 15.1%; with MCF7 breast, 14.7%; with HCT-116 colon, 5.68% (active); with KM12 colon it was 12%.

Turning to `CCSc1nc(-c2ccco2)n2nc(-c3ccco3)cc2n1`, the growth in the experiment on T-47D breast was 22.9%; in the experiment with MDA-MB-435 melanoma, 111%; in the experiment with SW-620 colon, 95.5%; with MCF7 breast, 22.6%; in the experiment with HCT-116 colon, 93.4%; in the experiment with HCC-2998 colon, 83.7%. In the experiment with KM12 colon, the growth was 63.8%.

With `NC(=O)c1cc(Cl)ccc1NC(=O)c1ccccc1-c1ccccc1`, the growth is 26.9% in the experiment with T-47D breast; -63.7% (active) with MDA-MB-435 melanoma; 25.4% in the experiment with MCF7 breast; 23.2% in the experiment on HCT-116 colon; 49.3% with HCC-2998 colon; 16.9% in the experiment on KM12 colon.

For the compound `O=C(Nc1ccc(Cl)cc1)Nc1ccccc1CNc1nc(Nc2ccc(OCCN3CCCC3)cc2)ncc1Cl`, the growth is 105% in the experiment with T-47D breast; -28.9% (active) in the experiment with MDA-MB-435 melanoma; -14.9% (active) with SW-620 colon; -10.5% (active) in the experiment on MCF7 breast; -28.7% (active) with HCT-116 colon; 11.3% with KM12 colon.

As for `NS(=O)(=O)c1ccc(N2CC(c3nc4ccccc4[nH]3)CC2=O)cc1` (stereo not drawn), the growth was 88.8% in the experiment on T-47D breast; 104% in the experiment on MDA-MB-435 melanoma; 104% in the experiment with SW-620 colon; 94.9% with MCF7 breast; 104% with HCT-116 colon; 99.1% in the experiment with HCC-2998 colon. In addition, the growth with KM12 colon is 97.6%.

Turning to `O=Cc1ccccc1C(=O)O`, the growth with T-47D breast was 97.2%; in the experiment with MDA-MB-435 melanoma it was 96.6%; in the experiment with SW-620 colon, 102%; in the experiment on MCF7 breast it was 93.7%; with HCT-116 colon it was 99.6%; with HCC-2998 colon, 98.1%. The growth in the experiment on KM12 colon was 97.9%.

For `COc1ccc(NC(=O)[C@@H]2C[C@H]2c2ccccc2)c(C(N)=O)c1`, the growth in the experiment on T-47D breast was 91.1%; in the experiment on MDA-MB-435 melanoma, 51.8%; in the experiment with SW-620 colon it was 90.9%; in the experiment with MCF7 breast it was 97.7%; in the experiment with HCT-116 colon it was 108%; with HCC-2998 colon it was 94.7%. Moreover, the growth in the experiment on KM12 colon was 87.4%.

As for `c1ccc(-c2n(Cc3ccc4ccccc4c3)cc[n+]2Cc2ccc3ccccc3c2)cc1`, the growth in the experiment on T-47D breast was -0.722% (active); in the experiment on MDA-MB-435 melanoma, -73.2% (active); in the experiment on SW-620 colon, -50.7% (active); with MCF7 breast, -65.8% (active); in the experiment with HCT-116 colon, -91.6% (active); with HCC-2998 colon it was -59.9% (active). The growth in the experiment with KM12 colon is -81.5% (active).

On to `O=CNc1ccc2c(c1)Cc1cc([N+](=O)[O-])ccc1-2`, for which the growth in the experiment with T-47D breast is 29.1%; in the experiment on MDA-MB-435 melanoma, -27.9% (active); with SW-620 colon, 32.4%; in the experiment with MCF7 breast it was 16.3%; in the experiment with HCT-116 colon, 11.7%; with KM12 colon, 13.9%.

For the compound `COc1ccc(Cl)cc1Nc1nc(C(F)(F)F)ccc1C(=O)N/N=C/c1c(Cl)cccc1Cl`, the growth in the experiment with T-47D breast was 42.2%; in the experiment on MDA-MB-435 melanoma, 62.7%; with SW-620 colon, 36.9%; in the experiment on MCF7 breast, 185%; in the experiment on HCT-116 colon, 51.4%; in the experiment with HCC-2998 colon it was 63.5%. Besides, the growth in the experiment on KM12 colon is 52.7%.

`O=C(NC1CCCCC1)c1ccc(Nc2ncnc3c2cnn3-c2ccccc2)cc1`: the growth with T-47D breast was 76.8%; in the experiment with MDA-MB-435 melanoma, 81.2%; in the experiment on SW-620 colon, 72.9%; with MCF7 breast, 82.8%; in the experiment with HCT-116 colon it was 37.6%; with KM12 colon it was 88.5%.
